Measurements published in PubChem BioAssay AID1159580 (chemical genetic matrix, 2015).
Several values for one entry are separate records, joined by “and”; a condition that tells them apart may be missing. Equal entries are not always repeated. Among all 5,500 compounds or so, about 2,000 (36%) were called active. Not shown: some 18% with an inconclusive outcome. Rule as the data show it: active = normalized growth mostly below about 0.91 (no sharp cut-off); inconclusive = no clear call, values can overlap the other calls; inactive = mostly above about 0.92. The list shows a part of the results.

Assay: chemical genetic growth profiling, strain panel (AID 1159580);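 also: tested at 20 µM; growth read once vehicle control cultures reached saturation at 30 °C; 1 = growth at the plate median or of vehicle wells; lower values mean less growth of the strain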
Conditions: S. cerevisiae deletion strains, growth OD

Measured: normalized growth

COC(=O)/C(=C1\OC(=O)C(c2ccccc2)=C1O)c1ccccc1
inactive: locus YAL013W, strain DEP1, stronger effect = lower value 1.01 | locus YAL021C, strain ccr4, stronger effect = lower value 0.979 | locus YAL026C, strain drs2, stronger effect = lower value 0.979 | locus YAL030W, strain snc1, stronger effect = lower value 0.981 | locus YBL061C, strain skt5, stronger effect = lower value 0.977 | locus YBR009C, strain hhf1, stronger effect = lower value 1 | locus YBR021W, strain FUR4, stronger effect = lower value 0.963 | locus YBR023C, strain chs3, stronger effect = lower value 0.976 | locus YBR171W, strain sec66, stronger effect = lower value 0.987 | locus YBR229C, strain ROT2, stronger effect = lower value 0.993 | locus YBR231C, strain swc5, stronger effect = lower value 0.985 | locus YBR279W, strain paf1, stronger effect = lower value 0.984 | locus YCL011C, strain gbp2, stronger effect = lower value 0.979 | locus YCL016C, strain dcc1, stronger effect = lower value 0.981 | locus YCL029C, strain bik1, stronger effect = lower value 0.987 | locus YCL061C, strain MRC1, stronger effect = lower value 0.966 | locus YCL069W, strain vba3, stronger effect = lower value 0.968 | locus YCR088W, strain abp1, stronger effect = lower value 0.962 | locus YDL005C, strain med2, stronger effect = lower value 0.974 | locus YDL035C, strain GPR1, stronger effect = lower value 1 | locus YDL040C, strain nat1, stronger effect = lower value 0.969 | locus YDL074C, strain BRE1, stronger effect = lower value 1.03 | locus YDL101C, strain DUN1, stronger effect = lower value 1.01 | locus YDL134C, strain PPH21, stronger effect = lower value 0.998 | locus YDL185W, strain tfp1, stronger effect = lower value 0.987 | locus YDL192W, strain arf1, stronger effect = lower value 1 | locus YDR001C, strain nth1, stronger effect = lower value 0.958 | locus YDR069C, strain doa4, stronger effect = lower value 1.01 | locus YDR101C, strain arx1, stronger effect = lower value 1 | locus YDR137W, strain rgp1, stronger effect = lower value 0.967 | locus YDR150W, strain NUM1, stronger effect = lower value 0.987 | locus YDR159W, strain sac3, stronger effect = lower value 0.974 | locus YDR162C, strain NBP2, stronger effect = lower value 1.02 | locus YDR195W, strain ref2 0.943 | locus YDR297W, strain sur2, stronger effect = lower value 0.977 | locus YDR318W, strain mcm21, stronger effect = lower value 0.986 | locus YDR334W, strain swr1, stronger effect = lower value 0.971 | locus YDR335W, strain msn5, stronger effect = lower value 0.982 | locus YDR388W, stronger effect = lower value 0.993 | locus YDR392W, strain spt3, stronger effect = lower value 0.972 | locus YDR502C, strain sam2, stronger effect = lower value 1.01 | locus YEL003W, strain gim4, stronger effect = lower value 0.985 | locus YEL037C, strain rad23, stronger effect = lower value 0.973 | locus YEL061C, strain CIN8 (second series), stronger effect = lower value 0.964 | locus YEL061C, strain CIN8, stronger effect = lower value 0.984 | locus YER015W, strain faa2, stronger effect = lower value 0.967 | locus YER016W, strain bim1, stronger effect = lower value 0.984 | locus YER110C, stronger effect = lower value 0.997 | locus YER111C, strain swi4, stronger effect = lower value 0.976 | locus YER155C, strain BEM2 (second series), stronger effect = lower value 1 | locus YER155C, strain BEM2, stronger effect = lower value 0.994 | locus YER167W, strain BCK2, stronger effect = lower value 0.999 | locus YFR010W, strain ubp6, stronger effect = lower value 0.991 | locus YGL078C, strain dbp3, stronger effect = lower value 0.993 | locus YGL086W, strain mad1, stronger effect = lower value 1.01 | locus YGL167C, strain pmr1, stronger effect = lower value 0.951 | locus YGL173C, strain kem1, stronger effect = lower value 0.993 | locus YGL227W, strain vid30, stronger effect = lower value 0.977 | locus YGL240W, strain doc1, stronger effect = lower value 1.02 | locus YGL248W, strain PDE1, stronger effect = lower value 1 | locus YGL253W, strain hxk2, stronger effect = lower value 0.968 | locus YGR078C, strain PAC10, stronger effect = lower value 1.03 | locus YGR135W, strain pre9, stronger effect = lower value 0.995 | locus YGR229C, strain SMI1, stronger effect = lower value 0.98 | locus YGR252W, strain gcn5, stronger effect = lower value 0.984 | locus YHR013C, strain ard1, stronger effect = lower value 0.963 | locus YHR027C, strain rpn1, stronger effect = lower value 0.976 | locus YHR030C, strain SLT2, stronger effect = lower value 0.99 and 0.914 | locus YHR079C, strain IRE1 (second series), stronger effect = lower value 0.991 | locus YHR079C, strain IRE1, stronger effect = lower value 0.912 | locus YHR094C, strain hxt1, stronger effect = lower value 0.989 | locus YHR129C, strain ARP1, stronger effect = lower value 0.989 | locus YHR142W, strain chs7, stronger effect = lower value 0.93 | locus YHR200W, strain rpn10, stronger effect = lower value 0.988 | locus YIL066C, strain RNR3, stronger effect = lower value 1.01 | locus YIL073C, strain SPO22, stronger effect = lower value 1.05 | locus YIL125W, strain kgd1, stronger effect = lower value 0.974 | locus YIR030C, strain dcg1, stronger effect = lower value 0.998 | locus YJL092W, strain hpr5, stronger effect = lower value 0.959 | locus YJL095W, strain BCK1 (second series), stronger effect = lower value 0.973 | locus YJL095W, strain BCK1, stronger effect = lower value 1.05 and 0.936 | locus YJL115W, strain asf1, stronger effect = lower value 0.974 | locus YJL129C, strain trk1, stronger effect = lower value 0.917 | locus YJL134W, strain LCB3, stronger effect = lower value 0.991 | locus YJL154C, strain vps35, stronger effect = lower value 0.957 | locus YJL164C, strain tpk1, stronger effect = lower value 0.986 | locus YJL166W, strain qcr8, stronger effect = lower value 0.993 | locus YJL168C, strain set2, stronger effect = lower value 0.996 | locus YJL187C, strain SWE1 (second series), stronger effect = lower value 1.04
